We go through 2 compounds from PMC7822874, “Chemoprotective antimalarials identified through quantitative high-throughput screening of Plasmodium blood and liver stage parasites” (Scientific Reports, 2021).

The assay deals with P. berghei-ANKA-GFP-LucCON liver stage parasites in HepG2-A16-CD81EGFP cells. Particulars: 48 h.

Each structure is given as a SMILES string. Read-outs that look alike come from different tables or passages of the source.

Consider `COC(=O)C1=C(C)NC(C)=C(C(=O)OCCCN2CCC(c3ccccc3)(c3ccccc3)CC2)C1c1cccc([N+](=O)[O-])c1` (stereo not shown) [NCGC00163135], for which the “% viability” value is recorded as 0.1886 (1 µM) and 0.1117 (3 µM).
For the compound `COc1ccc(-c2c[n+](CC(=O)c3cccs3)c3n2CCC3)cc1` [MLS000333575], the “% viability” value (1 µM) is listed as 1.153 and the “% viability” value (3 µM) is recorded as 0.8461.
